From PubChem BioAssay
The sample as a whole holds a higher share of hits than the screen did.
IDE exosite FP: displaces the probe from the exo-site of human IDE | P14735 | purified IDE, FL-6b probe fluorescence polarization; active compounds read low | z-score at 20 µM | hit rate 6.3% among 17,000;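 active = z-score of -3 or lower, meaning strong loss of probe binding signal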;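 note: His-tagged human IDE residues 42-1019 made in E. coli with 30 nM FL-6b probe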
Target sequence (P14735 42-1019 limits assumed): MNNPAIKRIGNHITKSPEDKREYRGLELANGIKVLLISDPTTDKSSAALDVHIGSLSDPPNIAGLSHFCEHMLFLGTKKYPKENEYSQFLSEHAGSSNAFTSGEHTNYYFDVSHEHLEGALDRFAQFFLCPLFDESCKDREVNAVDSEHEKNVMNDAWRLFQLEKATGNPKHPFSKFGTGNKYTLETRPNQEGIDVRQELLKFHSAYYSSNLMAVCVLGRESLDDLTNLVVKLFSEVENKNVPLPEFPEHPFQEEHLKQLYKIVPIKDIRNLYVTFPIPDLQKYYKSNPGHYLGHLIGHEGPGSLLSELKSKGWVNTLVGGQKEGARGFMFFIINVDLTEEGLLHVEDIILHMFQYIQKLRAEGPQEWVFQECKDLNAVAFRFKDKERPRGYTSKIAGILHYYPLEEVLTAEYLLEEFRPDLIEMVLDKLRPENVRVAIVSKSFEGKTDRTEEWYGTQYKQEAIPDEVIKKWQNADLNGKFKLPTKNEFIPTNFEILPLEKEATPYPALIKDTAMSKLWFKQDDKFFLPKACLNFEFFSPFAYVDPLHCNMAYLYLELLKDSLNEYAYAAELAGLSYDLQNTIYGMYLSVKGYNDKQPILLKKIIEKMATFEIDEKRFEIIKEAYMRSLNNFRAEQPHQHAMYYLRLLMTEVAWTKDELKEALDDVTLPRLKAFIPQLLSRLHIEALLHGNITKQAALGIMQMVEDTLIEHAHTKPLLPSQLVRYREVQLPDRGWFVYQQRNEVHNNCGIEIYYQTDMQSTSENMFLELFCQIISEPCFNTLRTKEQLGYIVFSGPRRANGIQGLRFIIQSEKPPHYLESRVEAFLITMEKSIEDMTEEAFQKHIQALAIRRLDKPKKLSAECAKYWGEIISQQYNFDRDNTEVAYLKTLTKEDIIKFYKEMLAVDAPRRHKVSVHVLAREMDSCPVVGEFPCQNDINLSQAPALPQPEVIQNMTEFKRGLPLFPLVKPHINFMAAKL
Hits are given with their value; n = inactive.

SMILES	IDE exosite FP
COc1cccc(-c2ccc([C@@H]3[C@@H](CO)N4C(=O)CN(C(=O)CN5CCOCC5)C[C@H]34)cc2)c1	-3.75
Cc1ccccc1-c1ccc([C@@H]2[C@H](CO)N3CCCCN(CC4CC4)C[C@@H]23)cc1	-9.6
CN(C)C(=O)c1ccc(-c2ccc(C3[C@@H]4CN(Cc5cccnc5)C[C@H]3N4)cc2)cc1 (stereo partly drawn)	n
CC(=O)NC[C@@H]1[C@@H](c2ccc(C3=CCCC3)cc2)[C@@H](CO)N1C(=O)C1CCC1	n
CC(C)NC(=O)N(C)C[C@@H]1Oc2ccc(NC(=O)Cc3ccccc3)cc2CC(=O)N([C@@H](C)CO)C[C@@H]1C	n
CC(C)CC#Cc1ccc([C@@H]2[C@H](CO)N3C(=O)CN(S(C)(=O)=O)C[C@@H]23)cc1	n
CN1C(=O)c2cc(NC(=O)Nc3ccccc3Cl)ccc2OC[C@H]2O[C@@H](CC(=O)NCCCN3CCOCC3)CC[C@@H]21	-6.1
Cc1ccccc1-c1ccc([C@@H]2[C@@H](CO)N3CCCCN(S(=O)(=O)c4ccc(F)cc4)C[C@@H]23)cc1	-18
C[C@@H](O)C#Cc1ccc([C@H]2[C@@H](CO)N3CCCCN(CC4CCOCC4)C[C@H]23)cc1	n
CN(C)CC(=O)Nc1ccc2c(c1)C(=O)N(C)[C@H]1CC[C@H](CC(=O)Nc3cccc(Cl)c3)O[C@@H]1CO2	n
COc1ccccc1NC(=O)N1CCCCN2[C@@H](CO)[C@H](c3ccc(C#CC4CCCC4)cc3)[C@@H]2C1	n
C/C=C/c1ccc([C@H]2[C@@H](CO)N3C(=O)CN(C(=O)CC4CC4)C[C@@H]23)cc1	n
CCC(=O)N1CCCCN2[C@H](C1)[C@H](c1ccc(/C=C/c3ccccc3)cc1)[C@@H]2CO	-10
CCCNC(=O)N1CC(=O)N2[C@@H](CO)[C@H](c3ccc(-c4cccc(C)c4)cc3)[C@@H]2C1	-16
O=C(c1ccc(F)cc1)N1CCCCN2[C@H](CO)[C@@H](c3ccc(/C=C/c4ccccc4)cc3)[C@@H]2C1	n
O=C(Nc1ccc2c(c1)[C@H]1C[C@@H](CC(=O)N3CCc4ccccc4C3)O[C@@H](CO)[C@H]1O2)c1ccc2c(c1)OCO2	n
C[C@@H]1CCCCO[C@@H](CN(C)C(=O)Nc2ccccc2)[C@H](C)CN([C@H](C)CO)C(=O)c2cc(NC(=O)Nc3ccccc3)ccc2O1	n
C/C=C/c1ccc(C2[C@H]3CNC[C@@H]2N3Cc2cc(OC)cc(OC)c2)cc1 (stereo partly drawn)	n
Cc1cccc(-c2ccc([C@@H]3[C@@H](CO)N4C(=O)CN(C(=O)NC5CCCCC5)C[C@@H]34)cc2)c1	-17
O=C(Nc1ccc(C(F)(F)F)cc1)N1[C@@H]2CNC[C@H]1C2c1ccc(-c2ccccc2F)cc1 (stereo partly drawn)	n
CCCNC(=O)N1CC(=O)N2[C@H](C1)[C@@H](c1ccc(C#Cc3cccc(F)c3)cc1)[C@@H]2CO	n
COc1ccc2c3c(n(C)c2c1)[C@@H](CO)N(Cc1cccnc1)CC31CN(C(=O)c2cccnc2)C1	n
COCC(=O)N1CCCCN2[C@@H](CO)[C@@H](c3ccc(-c4ccc(OC)cc4)cc3)[C@@H]2C1	n
CCCC(=O)Nc1ccc2c(c1)C(=O)N(C)[C@@H]1CC[C@@H](CC(=O)N3CCCCC3)O[C@@H]1CO2	n
O=C(C[C@@H]1C[C@H]2c3cc(NC(=O)c4ccc5c(c4)OCO5)ccc3O[C@H]2[C@H](CO)O1)NCc1ccc(Oc2ccccc2)cc1	n
SMILES	IDE exosite FP
CCCNC(=O)N1CC2(C1)[C@@H](c1ccccc1)[C@@H](CO)N2C(=O)c1cccnc1	n
O=C1CN(S(=O)(=O)Cc2ccccc2)C[C@H]2[C@H](c3ccc(C#Cc4cccc(F)c4)cc3)[C@@H](CO)N12	n
COCC(=O)N1[C@H](C#N)[C@@H](c2ccc(C#Cc3ccccc3F)cc2)[C@H]1CO	-3.92
O=C(NC1CCCC1)N1CC(=O)N2[C@H](CO)[C@@H](c3ccc(/C=C/c4ccccc4)cc3)[C@H]2C1	-9.5
N#C[C@H]1[C@@H](c2ccccc2C2=CCCC2)[C@H](CO)N1S(=O)(=O)c1cccc(F)c1	n
O=C(C1CCC1)N1CC(=O)N2[C@H](CO)[C@H](c3ccc(C#Cc4cccc(F)c4)cc3)[C@H]2C1	-10.3
O=C(CC1CC1)N1CC(=O)N2[C@@H](CO)[C@H](c3ccc(-c4cccnc4)cc3)[C@@H]2C1	n
O=C(Nc1cc(F)ccc1F)N1CCCCN2[C@H](C1)[C@H](c1ccc(-c3cncnc3)cc1)[C@@H]2CO	n
CC(C)NC(=O)N1CCCCN2[C@H](CO)[C@H](c3ccc(C#C[C@H](C)O)cc3)[C@@H]2C1	n
COC(=O)C[C@H]1C=C[C@H](N)[C@H](CO)O1	n
CC(C)C#Cc1ccc([C@H]2[C@H]3CN(C(=O)NC(C)C)CCCCN3[C@H]2CO)cc1	n
O=C(c1ccncc1)N1CCCCN2[C@H](C1)[C@@H](c1ccc(C#Cc3ccccn3)cc1)[C@@H]2CO	n
CC(C)NC(=O)N1CCCCN2[C@H](CO)[C@H](c3ccc(C#Cc4ccccc4)cc3)[C@@H]2C1	-9.76
CCCNC(=O)N1C[C@@H]2N[C@H](C1)C2c1ccc(-c2cccnc2)cc1 (stereo partly drawn)	n
CCC(=O)N1CCCCN2[C@H](CO)[C@@H](c3ccc(-c4ccc(F)cc4)cc3)[C@@H]2C1	n
COc1ccccc1-c1ccc([C@H]2[C@H](CO)N3CCCCN(Cc4ccncc4)C[C@@H]23)cc1	-8.05
Cc1ccc(-c2ccc([C@@H]3[C@H]4CN(C(=O)CN5CCOCC5)CC(=O)N4[C@H]3CO)cc2)cc1	n
Cc1cccc(-c2ccc([C@H]3[C@H](CO)N4CCCCN(C(=O)c5ccc6c(c5)OCO6)C[C@@H]34)cc2)c1	n
O=C(c1cccnc1)N1CCCCN2[C@@H](CO)[C@H](c3ccc(C#Cc4ccccn4)cc3)[C@@H]2C1	-7.72
CS(=O)(=O)N1[C@H](C#N)[C@H](c2ccc(C#CC3CCCCC3)cc2)[C@H]1CO	n
O=C(Nc1ccccc1F)N1[C@@H]2CNC[C@H]1C2c1ccc(-c2ccncc2)cc1 (stereo partly drawn)	n
CCCC#Cc1ccc([C@H]2[C@H](CO)N3CCCCN(S(=O)(=O)c4ccccc4C)C[C@@H]23)cc1	n
O=C(CC1CC1)N1CC(=O)N2[C@H](CO)[C@@H](c3ccc(-c4ccccc4)cc3)[C@@H]2C1	-5.85
O=C1NCCOCc2cnnn2CC[C@@H]1Cc1ccc(F)cc1	n
OC[C@@H]1[C@@H](c2ccc(C#Cc3ccccc3F)cc2)[C@H]2CN(CC3CCOCC3)CCCCN12	n
SMILES	IDE exosite FP
CCS(=O)(=O)Nc1ccc2c(c1)C(=O)N(C)[C@@H]1CC[C@@H](CC(=O)NC3CCCCC3)O[C@@H]1CO2	n
Cc1cccc(-c2ccc([C@H]3[C@H]4CN(C(=O)NC5CCCCC5)CC(=O)N4[C@H]3CO)cc2)c1	-9.5
C[C@H](NC(=O)C[C@H]1C=C[C@@H](NC(=O)c2cccnc2)[C@@H](CO)O1)c1ccccc1	n
CO[C@@H](CN(C)Cc1ccc2c(c1)OCO2)[C@H](C)CN(C(=O)Nc1ccc(F)cc1)[C@@H](C)CO	n
CC(C)NC(=O)N1CCCCN2[C@H](CO)[C@@H](c3ccc(C#C[C@H](C)O)cc3)[C@H]2C1	n
C/C=C/c1ccc([C@H]2[C@@H](CO)N3CCCCN(S(=O)(=O)c4ccc(F)cc4)C[C@H]23)cc1	n
COc1ccccc1C(=O)N1C[C@H]2[C@@H](c3ccccc31)[C@H](CO)N2C(=O)Cc1ccccc1	n
